# Most compounds without a hit are left out; they make up all but 6.5% or so of the library.
# NADH enzymes: blocks coupling enzymes of NAD/NADH assays; coupled PK/LDH NADH assays, four targets; hit rate 0.02% among 65,000; AID 774; IC50, µM (titrated, usually from 10 µM), without a hit: top-dose inhibition;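 active = single-dose screening hits from any of four coupled enzyme assays that gave an IC50 when retested across doses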;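 note: the DPM-DC format reads NADH fluorescence rather than 340 nm absorbance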
# PMK inhibit: S. pneumoniae PMK inhibition; purified PMK, PK/LDH-coupled NADH absorbance 340 nm; inhibition, % at 10 µM; hit rate 0.49% among 65,000;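 active = top-ranked compounds by inhibition in the single 10 µM screen, taking a fixed number of the strongest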;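 note: 0% = full reaction with DMSO carrier and 100% = background rate without enzyme reaction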
# MK inhibit: inhibitors of Streptococcus pneumoniae mevalonate kinase; AID 555; inhibition, % at 10 µM; purified MK, PK/LDH-coupled NADH absorbance 340 nm; hit rate 0.48% among 65,000;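 active = ranked among the strongest by inhibition in the single 10 µM screen, a fixed top-ranked set picked for dose follow-up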
# Autofluor 339: intrinsic fluorescence of library compounds, ex339/em460 – biochemical, MLSMR library, data from DPM-DC assay, artefact control, profiling panel; AID 709; compound autofluorescence, ex339/em460 nm, NADH buffer; hits give high values; 1 = no-compound wells, NADH background; fluorescence fold increase at 10 µM; hit rate 5.5% among 65,000;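 active = at 10 µM, mean starting fluorescence two-fold or more over control wells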;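 note: signal is the first read of a kinetic run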
# Abs 340nm: absorbance at 340 nm | compound absorbance at 340 nm, fold over control | fold change at 10 µM | 65,000 tested, under 10 active;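 active = at 10 µM dose, initial 340 nm absorbance at least 2 fold that of control wells; inactive = change under 2 fold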;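 note: initial absorbance extrapolated from kinetic A340 decline of NADH oxidation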
# Spn DPM-DC inh: S. pneumoniae DPM-DC inhibition | hit rate 0.49% among 65,000 | AID 556 | purified DPM-DC, PK/LDH coupled NADH fluorescence | calls only at 10 µM;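 active = the 320 compounds with the highest percent inhibition in the single-dose primary screen, excluding strongly autofluorescent ones, cut at about 32% in these data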;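 note: kinetic rate of NADH fluorescence loss reporting ADP formed by the decarboxylase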
# * hit, by the source's call; i = inactive; nt = no result given; + = active, no number.
SMILES,NADH enzymes,PMK inhibit,MK inhibit,Autofluor 339,Abs 340nm,Spn DPM-DC inh
O=C(Cn1ncc2c1-c1ccccc1OC2)N1CCN(c2ccccn2)CC1,1%,0,2,1.1,0.98,i
Nc1nc(-c2cccs2)c(NC(=O)c2ccccc2)s1,6%,12,5,1.1,1,i
O=C(CCCc1ccccc1)N1CCc2ccccc21,3%,0,9,1.1,1.1,i
Cc1ccc(CN2CC34C=CC(O3)C(C(=O)NCc3ccc5c(c3)OCO5)C4C2=O)cc1 (stereo not drawn),3%,0,9,1.1,1.1,i
O=c1c2ccccc2nc2n1CCCCN2,6%,9,3,3.8*,1.1,nt
CC(=O)Nc1ccc(Cl)cc1C(=O)O,2%,10,0,1.1,1,i
O=C(c1cc2nc(-c3ccccc3)cc(C(F)(F)F)n2n1)N1CCOCC1,2%,3,3,1.3,1.1,i
Cc1occc1-c1nnc(SCC(=O)N2CCOCC2)n1CCc1ccccc1,8%,13,10,1,0.97,i
Cc1cc(-c2ccco2)n2c(nc3ccccc32)c1C#N,4%,6,7,1.1,1.1,i
CCCCc1cc(=O)oc2cc(C)cc(OC(C)C(=O)O)c12 (stereo not drawn),2%,9,4,3*,1,nt
Nc1ccccc1-c1nc2ccccc2[nH]1,7%,7,7,3.8*,1.1,nt
O=C1CC(O)(C(F)F)Oc2ccc3ccccc3c21 (stereo not drawn),10%,7,13,3.7*,1,nt
CC(C)Cc1nc(N2CCOCC2)c(C#N)c2c1COC(C)(C)C2,7%,0,14,2.4*,1.1,nt
CCSc1nc2c(cnn2-c2ccc(C)c(C)c2)c(=O)[nH]1,2%,4,2,1.1,1.1,i
Cc1cccc(NC(=O)c2ccc(S(=O)(=O)N3CCCCC3)cc2)n1,3%,10,0,1.1,1,i
Nc1nc(N2CCCCC2)nc2ccccc12,9%,8,9,3.9*,1.1,nt
Cc1ccc(-c2c(C)c(-c3ccc(F)cc3)nc(N)c2C#N)o1,6%,11,7,3*,1.1,i
Cc1ccc(S(=O)(=O)NCC(c2ccccc2)N2CCN(CCC#N)CC2)cc1 (stereo not drawn),2%,0,6,1.1,1.1,i
Cc1cccc(-n2c(=O)[nH]c3c(C(N)=O)nc(CC(C)C)nc32)c1,5%,9,0,5.1*,1,nt
C=CCn1c(=O)c2ccccc2n2c(SCc3nnc(-c4ccccc4Br)o3)nnc12,7%,15,4,1.1,0.98,i
CNC(=O)c1cc2c(=O)n3cccc(C)c3nc2n(C(C)C)c1=N,2%,0,4,3.8*,1.1,nt
CCOC(=O)c1[nH]c2cc(OC)c(OC)cc2c1NC(=O)c1ccc2c(c1)OCO2,6%,14,3,1.2,1.2,i
CCOc1ccccc1C1CC(c2ccc(F)cc2)Nc2nc(N)nn21 (stereo not drawn),5%,9,5,1.1,1,i
Cc1ccc(-c2nc(C#N)c(NCCN3CCCCC3)o2)cc1,5%,6,4,2.1*,1.1,nt
CCCCOc1ccccc1NC(=O)CC1SC(=NCC)N(CC)C1=O (stereo not drawn),5%,11,5,1.1,1,i
SMILES,NADH enzymes,PMK inhibit,MK inhibit,Autofluor 339,Abs 340nm,Spn DPM-DC inh
COc1cccc(C2C3=C(CCCC3=O)Nc3nc4ccccc4n32)c1OC (stereo not drawn),8%,9,7,5*,1.1,nt
CN(C)S(=O)(=O)c1cccc(-c2cn3ccccc3n2)c1,2%,6,0,1.8,1,i
CN1CCN(C(=O)c2cnn3c(C(F)(F)F)cc(-c4ccc5c(c4)OCO5)nc23)CC1,8%,14,6,1.1,1.1,i
CCOc1cc(C(=O)N(C)Cc2cc3cc(OC)ccc3[nH]c2=O)cc(OCC)c1OCC,6%,13,13,1.6,1,i
Cc1ccc2nc(-c3cccnc3)oc2c1,15%,12,8,2.7*,1,i
COc1ccc2cc3cc(C(=O)NCCCN4CCOCC4)oc3nc2c1,2%,4,0,5.1*,1.1,nt
CCn1c(=O)c2cc(C(=O)N3CCN(C(=O)c4ccco4)CC3)sc2c2ccccc21,3%,6,0,2.1*,1.1,nt
CCCOc1ccc2oc(=O)c3c(c2c1)CCCN3C(=O)CN1CCN(C(=O)c2ccco2)CC1,7%,6,7,3*,1.1,i
COc1ccc(CCNc2oc(COc3ccccc3)nc2C#N)cc1,3%,0,9,1.1,1,i
c1ccc(-n2nnc3cnccc32)cc1,9%,12,14,1.1,1,i
O=C(NC12CC3CC(CC(C3)C1)C2)c1cc2nc(-c3ccco3)cc(C(F)(F)F)n2n1,13%,12,9,2.9*,1,i
CN(C)CCNC(=O)c1ccc2c(c1)N(Cc1ccc(F)cc1)CCS2,15%,20,10,2*,1,nt
CCCCn1c(SCC(=O)Nc2cccc(OC)c2)nc2ccc(N3CCOCC3)cc2c1=O,3%,2,3,3.1*,1.1,i
Cc1cc(CN2C(=O)c3ccccc3C2=O)cc(N2CCOCC2)c1,3%,6,2,1.1,1,i
CCOC(=O)c1c(C)n(OCc2ccccc2)c2ccc3c(no[n+]3[O-])c12,4%,6,7,0.98,0.99,+
COc1ccccc1OCc1nnc(SCC(=O)N2CCCCC2)n1-c1ccccc1,7%,7,0,0.97,1,i
C=CCNC(=O)C1CCCN(S(C)(=O)=O)C1 (stereo not drawn),9%,28*,0,1.1,1,i
COCc1cc(C)n(CC(=O)Nc2ccccc2C(=O)OC)c(=O)c1C#N,12%,11,4,2.8*,1.1,i
CS(=O)(=O)N(CCc1ccccc1)CC(=O)NCc1ccco1,4%,6,6,1.1,1,i
COC(=O)C1(C)Nc2ccccc2C(=O)N1c1ccccc1C (stereo not drawn),2%,0,4,2.1*,1.1,nt
COc1cc2c(cc1OC)CN(Cc1cccs1)CC2,22%,13,48*,1.2,1.1,i
CN(C)C(=O)Nc1cnc2ccccc2c1,13%,0,0,0.59,1,+
O=C(CSc1nc(-c2ccco2)cc(C(F)(F)F)n1)NC1CCCC1,8%,10,7,1.1,1.1,i

# Screening results deposited in PubChem BioAssay by SRMLSC.
